Laboratory results reported in the supplement of paper PMC10498489.
In all, about 2,300 compounds went through this assay and about 330 (14%) showed activity.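 Rule for the calls: active = median modified Z-score above 1.96; inactive = 1.96 or below.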 The list is a sample of the results.

These molecules were tested on HepG2 Srxn1-GFP reporter cells (+30 nM CDDO-Me) (assay: Srxn1-GFP intensity median modified Z-score relative to plate median; higher = stronger NRF2 / oxidative stress reporter activation, active = hit call of the paper). Details: 10 µM; exposure time: 24h.
Outline: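 The per-plate modified Z-score of GFP intensity, taken as a median across replicates, is what each value represents. Three replicate plates of HepG2 Srxn1-GFP BAC reporter cells were exposed for 24 h to an NRF2 activator at 30 nM combined with compound at 10 μM (≤0.1% DMSO). Cytoplasmic GFP per cell was read from confocal images, excluding any with under 100 cells, and scaling used 1.4826 × median absolute deviation.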

| Compound | Srxn1-GFP intensity median modified Z-score |
| --- | --- |
| CN(Cc1cnc2[nH]c(=N)[nH]c(=N)c2n1)c1ccc(C(=O)NC(CCC(=O)O)C(=O)O)cc1 (configuration not stated) [euspeclibcmpd190] | 8.95 (active) |
| COc1ccc2c(=O)c(OC)c(-c3ccccc3)oc2c1 [euspeclibcmpd1977] | 0.483 (inactive) |
| CCCCCC(CC(O)=NO)C(=O)NC(C(=O)N1CCCC1CO)C(C)C (configuration not stated) [euspeclibcmpd1993] | 11.7 (active) |
| COc1ccc2c(=O)cc(-c3ccccc3OC)oc2c1 [euspeclibcmpd2182] | 0.253 (inactive) |
| C=CC[S+]([O-])CC(N)C(=O)O (stereo not drawn) [euspeclibcmpd2346] | -0.228 (inactive) |
| CC(C)(O)[C@@H]1CC[C@](C)([C@H]2[C@@H](O)C[C@@]3(C)C4C[C@H](O[C@@H]5O[C@H](CO)[C@@H](O)[C@H](O)[C@H]5O)C5C(C)(C)[C@@H](O[C@@H]6OC[C@@H](O)[C@H](O)[C@H]6O)CC[C@@]56C[C@@]46CC[C@]23C)O1 (some centres not stated) [euspeclibcmpd1691] | -0.304 (inactive) |
| COc1c2ccoc2nc2c(OC)c(OCC(O)C(C)(C)O)ccc12 (stereo not drawn) [euspeclibcmpd1658] | 26 (active) |
| CC(=O)Nc1ccc(S(=O)(=O)N=c2o[nH]c(C)c2C)cc1 [euspeclibcmpd798] | -0.176 (inactive) |
| C[C@@H]1CC[C@@]2(OC1)OC1CC3C4CC=C5C[C@@H](O)CC[C@]5(C)C4CC[C@]3(C)C1[C@@H]2C (some centres not stated) [euspeclibcmpd1355] | -0.393 (inactive) |
| COc1cc(O)c(C(=O)C=Cc2ccc(OC)c(O)c2)c(OC)c1 [euspeclibcmpd1967] | 23.8 (active) |
| CN1C(=O)CC[C@H]1c1cccnc1 [euspeclibcmpd75] | -0.303 (inactive) |
| CC(C)c1c(O)c(-c2cc3c(c(C(C)C)c2O)CCC2C(C)(C)CCC[C@]32C)cc2c1CCC1C(C)(C)CCC[C@]21C (some centres not stated) [euspeclibcmpd1653] | -0.248 (inactive) |
| COc1cc(O)c(C(C)=O)c(OC)c1 [euspeclibcmpd1575] | -0.474 (inactive) |
| Cc1c(NC(=O)c2ccsc2)c(=O)n(-c2ccccc2)n1C | 0.403 (inactive) |
| NC(=O)C(c1ccccc1)(c1ccccc1)C1CCN(CCc2ccc3c(c2)CCO3)C1 (configuration not stated) [euspeclibcmpd914] | -0.0168 (inactive) |
| COC(=O)C1=C(C)N=C(C)C(C(=O)OCC(C)C)C1c1ccccc1[N+](=O)[O-] (configuration not stated) [euspeclibcmpd766] | 10.8 (active) |
| Nc1ccc(S(=O)(=O)N=c2cc[nH]n2-c2ccccc2)cc1 [euspeclibcmpd1061] | 0.53 (inactive) |
| COC(=O)c1c(C)c2c(c(C)c1O)OC(=O)c1c(C)c(Cl)c(O)c(Cl)c1O2 [euspeclibcmpd1600] | 12.9 (active) |
| CNC(=O)CN1CCC(NC(=O)NCc2ccc(C)n2C)CC1 | 0.3 (inactive) |
| CC(C)C(N)C(=O)OCC(CO)OCn1cnc2c(=O)[nH]c(=N)[nH]c21 (configuration not stated) [euspeclibcmpd624] | -0.125 (inactive) |
| COCCn1c(SCC(=O)N(C)Cc2ccc(Cl)s2)nc2cc(Cl)ccc21 | 0.575 (inactive) |
| CCC1(CC)C(=O)CC=NC1=O [euspeclibcmpd1119] | -0.354 (inactive) |
| Clc1ccc(CON=C(Cn2ccnc2)c2ccc(Cl)cc2Cl)c(Cl)c1 [euspeclibcmpd747] | -0.564 (inactive) |
| CC(=O)Nc1ccc(OC(C)=O)cc1 [euspeclibcmpd1187] | -0.386 (inactive) |

| Compound | Srxn1-GFP intensity median modified Z-score |
| --- | --- |
| Cc1n[nH]c(=NS(=O)(=O)c2ccc(N)cc2)s1 [euspeclibcmpd277] | -0.64 (inactive) |
| CCC1(O)C=C(OC2CC(N(C)C)C(O)C(C)O2)c2c(cc3c(O)c4c(O)ccc(O)c4c(O)c3c2O)C1C(=O)OC (configuration not stated) [euspeclibcmpd1939] | 97.7 (active) |
| S=c1[nH]c2ccccc2s1 [euspeclibcmpd1954] | -0.455 (inactive) |
| O=C(CCc1ccc(O)cc1)c1c(O)cc(O)cc1O [euspeclibcmpd1518] | 16.3 (active) |
| CON(C)C(=O)c1cc(-c2ccccc2)nc2ccccc12 | 1.63 (inactive) |
| CCN(CC)CCCC(C)N=c1c2ccc(Cl)cc2[nH]c2ccc(OC)cc12 (configuration not stated) [euspeclibcmpd261] | 19.2 (active) |
| Cc1c(C(=O)O)c(O)cc2c(O)c3c(O)c(O)c(C4O[C@H](CO)[C@@H](O)[C@H](O)C4=O)c(O)c3c(O)c12 (some centres not stated) [euspeclibcmpd1436] | -0.693 (inactive) |
| C[C@]12CCC3c4ccc(O)cc4CCC3C1C[C@@H](O)[C@@H]2O (some centres not stated) [euspeclibcmpd2155] | -0.253 (inactive) |
| N#CCOC(=O)c1cc(-c2ccccc2)nc2ccccc12 | 1.25 (inactive) |
| O=C(N/N=C/c1ccc([N+](=O)[O-])o1)c1ccc(Br)cc1 | 4.87 (active) |
| CCCCC(=O)Oc1ccccc1C(=O)O [euspeclibcmpd1887] | 14.5 (active) |
| O=C(O)C1CSCN1C(O)c1ccc(O)[nH]1 (configuration not stated) [euspeclibcmpd1087] | -0.1 (inactive) |
| CN1C(C(=O)N=c2cccc[nH]2)C(=O)c2sccc2S1(=O)=O (configuration not stated) [euspeclibcmpd536] | -0.404 (inactive) |
| O=C(O)CS [euspeclibcmpd2222] | -0.181 (inactive) |
| N=c1[nH]c(=N)c2nc(-c3ccccc3)c(=N)[nH]c2[nH]1 [euspeclibcmpd304] | -0.346 (inactive) |
| O=C(O)c1ccc2c(c1)OCO2 [euspeclibcmpd1566] | -0.239 (inactive) |
| O=C1CC(=O)c2c(c(O)c3ccccc3c2O)C1=O [euspeclibcmpd1727] | 8.98 (active) |
| COc1ccc(-c2coc3cc(OC)ccc3c2=O)cc1 [euspeclibcmpd2413] | -0.165 (inactive) |
| CC(O)=NO [euspeclibcmpd970] | -0.0555 (inactive) |
| CC(=O)NC(CS)C(=O)O (configuration not stated) [euspeclibcmpd14] | -0.532 (inactive) |
| NC(O)=NO [euspeclibcmpd156] | 0.197 (inactive) |
| CCOc1cc2c(cc1/C=C/C(=O)N(C)C(C)c1ccc(-n3cncn3)cc1)OC(C)C2 (configuration not stated) | 0.413 (inactive) |
| O=C(O)c1cc(N=Nc2ccc(O)c(C(=O)O)c2)ccc1O [euspeclibcmpd2114] | -0.278 (inactive) |
| CCOC(=O)C(CCc1ccccc1)NC(C)C(=O)N1Cc2ccccc2CC1C(=O)O (configuration not stated) [euspeclibcmpd521] | 0.162 (inactive) |

| Compound | Srxn1-GFP intensity median modified Z-score |
| --- | --- |
| C[N+](C)(C)CCOP(=O)(O)OP(=O)(O)OC[C@H]1OC(n2ccc(=N)[nH]c2=O)[C@H](O)[C@@H]1O (some centres not stated) [euspeclibcmpd812] | -0.665 (inactive) |
| CCc1ccc(CCOc2ccc(Cc3sc(=O)[nH]c3O)cc2)nc1 [euspeclibcmpd684] | -0.309 (inactive) |
| O=C(O)c1ccccc1C(=O)Nc1ccc(S(=O)(=O)N=c2[nH]ccs2)cc1 [euspeclibcmpd427] | 0.584 (inactive) |
| CCN(CC)CCOc1ccc2c(c1)C(=O)c1cc(OCCN(CC)CC)ccc1-2 [euspeclibcmpd940] | 5.93 (active) |
| NCCSSCCN [euspeclibcmpd2395] | -0.505 (inactive) |
| CC[C@H]1OC(=O)C(C)[C@@H](O[C@H]2C[C@@](C)(OC)[C@@H](O)[C@H](C)O2)[C@H](C)[C@@H](O[C@@H]2O[C@H](C)C[C@H](N(C)C)[C@H]2O)[C@](C)(O)CC(C)C(=NOCOCCOC)C(C)[C@@H](O)[C@]1(C)O (stereo partly drawn) [euspeclibcmpd567] | -0.00752 (inactive) |
| CC(=O)O[C@@H]1CC2C(C)(C)C(=O)CC[C@]2(C)C2CC[C@@]3(C)[C@H](c4ccoc4)OC(=O)C4OC43[C@@]21C (some centres not stated) [euspeclibcmpd1587] | 32.1 (active) |
| NC(=O)C1CC2CCCCC2N1c1cc(Cl)c(C(F)(F)F)cc1[N+](=O)[O-] (configuration not stated) | 0.587 (inactive) |
| COC=C1CS[C@@H]2C(=NC(=O)C(NOC)c3csc(=N)[nH]3)C(=O)N2C1C(=O)OC(C)OC(=O)OC(C)C (some centres not stated) [euspeclibcmpd832] | -0.299 (inactive) |
| CCCCC(CC)CN1CN(CC(CC)CCCC)CC(C)(N)C1 (configuration not stated) [euspeclibcmpd1036] | 14.2 (active) |
| CC(=O)O[C@H]1CC[C@@]2(C)C(=CCC3C2CC[C@@]2(C)C3CC[C@@H]2C(C)CCCC(C)C)C1 (some centres not stated) [euspeclibcmpd2217] | -0.115 (inactive) |
| CC(=O)O[C@H]1CCC2(C)C3=C(CCC2C1(C)C)[C@]1(C)CCC(C(C)CCC=C(C)C)[C@@]1(C)CC3 (some centres not stated) [euspeclibcmpd2332] | -0.0515 (inactive) |
| CN(CCOc1ccc(Cc2sc(=O)[nH]c2O)cc1)c1ccccn1 [euspeclibcmpd2243] | 0.517 (inactive) |
| OC[C@@H](O)[C@@H](O)[C@@H](O)[C@H](O)[C@@H](O)CO [euspeclibcmpd1702] | -0.744 (inactive) |
| c1ccc(C2CN3CCSC3=N2)cc1 (configuration not stated) [euspeclibcmpd2122] | 1.03 (inactive) |
| OC[C@H]1O[C@@H](Oc2ccc(Cl)cc2)[C@H](O)[C@@H](O)[C@H]1O | 1.18 (inactive) |
| Clc1ccc(CCC(Cn2ccnc2)Sc2c(Cl)cccc2Cl)cc1 (configuration not stated) [euspeclibcmpd650] | 26.7 (active) |
| CCOC(=O)C1=C(C)N=C(C)C(C(=O)OC)C1c1cccc([N+](=O)[O-])c1 (configuration not stated) [euspeclibcmpd494] | 0.225 (inactive) |
| O=C(O)c1ccc(S(=O)(=O)N(Cl)Cl)cc1 [euspeclibcmpd144] | -0.332 (inactive) |
| CC(C)C(=O)Nc1ccc([N+](=O)[O-])c(C(F)(F)F)c1 [euspeclibcmpd362] | 3.07 (active) |
| CC(=O)O[C@@H]1CC2C(C)(C)C(=O)C3OC3[C@]2(C)C2CC[C@@]3(C)[C@H](c4ccoc4)OC(=O)C4OC43[C@@]21C (some centres not stated) [euspeclibcmpd1644] | 5.41 (active) |
| C[C@@H]1CC2C3CC(F)=C4CC(=O)C=C[C@]4(C)[C@@]3(F)[C@@H](O)C[C@]2(C)[C@@]1(O)C(=O)COC(=O)C(C)(C)C (some centres not stated) [euspeclibcmpd128] | -0.646 (inactive) |
| O=C(c1ccc(OCCN2CCCCC2)cc1)c1c(-c2ccc(O)cc2)sc2cc(O)ccc12 [euspeclibcmpd831] | -0.702 (inactive) |
| COC1=CC(/C=C/c2ccccc2)OC(=O)C1 (configuration not stated) [euspeclibcmpd1481] | -0.206 (inactive) |
